Screening data deposited in PubChem by National Center for Advancing Translational Sciences (NCATS).
ATXN viability: Viability Counterscreen for Primary qHTS for Inhibitors of ATXN expression | Potency, µM (doses to about 56.7 µM), hits mostly cytotoxic | actives 0.49% (n = 400,000) | AID 651635, 2014 | S2 cells (HEK-293 line with an ATXN2-luciferase reporter) viability, CellTiter-Fluor protease fluorescence, 24 h; note: nearly all actives have a fitted effect of over 40% in size
TGFb SMAD3 inh: qHTS for Inhibitors of TGF-b; HepG2 CAGA-GFP TGF-b/SMAD3 reporter, GFP fluorescence, 18 h; TGF-beta stimulated, 500 pg/mL final; Potency, µM (titrated, usually from 46.1 µM), hits mostly inhibitors; actives 1.2% (n = 410,000); AID 588855, 2011; note: nearly all actives have a fitted effect of over 65% in size
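Read-out: total well GFP (ex488/em500-530) summed from mean per-cell fluorescence. Cells: HEPG2 CAGA-GFP, 1% FBS DMEM, 18 h at 37 degrees C with 500 pg/mL final TGF-beta. Unstimulated wells served as the full-inhibition control; stimulated DMSO wells = 0%.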
ATXN2 expr inh: Primary qHTS for Inhibitors of ATXN expression. HEK-293 ATXN2-luciferase reporter, luminescence, 24 h. actives 0.72% (n = 360,000). Potency, µM (series often up to 57 µM), usual class: inhibitors; note: nearly all actives have a fitted effect of over 55% in size
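qHTS (up to 57 uM final) was run with 24 h compound exposure of reporter cells at 37 °C. Each well was multiplexed: SteadyGlo luminescence measured ATXN2-luciferase expression after a fluorogenic Gly-Phe-AFC viability readout (25 uM final).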
HT1080-NT tox: qHTS for induction of synthetic lethality in tumor cells producing 2HG: qHTS for the HT-1080-NT fibrosarcoma cell line | HT-1080-NT fibrosarcoma viability, CellTiter-Glo ATP luminescence, 48 h | Potency, µM (top dose mostly 46.1 µM), actives largely listed as cytotoxic | actives 1.6% (n = 360,000) | AID 686970, 2013;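 note: NT is the 2HG producing partner of a matched IDH1 knockdown line; nearly all actives have a fitted effect of over 55% in size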
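Viability by CellTiter-Glo luminescence after 48 h compound exposure at 37C of HT-1080-NT cells (750/well, RPMI, 5% FBS). % activity scaled between DMSO wells and medium-only wells, then curve-fitted and categorized by curve class.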
HT1080 IDH1KD tx: qHTS for induction of synthetic lethality in tumor cells producing 2HG: qHTS for the HT-1080-IDH1KD cell line; HT-1080 IDH1 knockdown viability, ATP luminescence, 48 h; Potency, µM (titrated, usually from 46.1 µM), actives largely listed as cytotoxic; actives 2% (n = 360,000)
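% activity derives from luminescence (CellTiter-Glo), normalised to DMSO and no-cell wells. HT-1080-IDH1KD cells, 750/well, had 48 h compound exposure at 37 °C.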
HepG2 tox: qHTS for Inhibitors of TGF-b: Cytotox Counterscreen; HepG2 CAGA-GFP viability, ATP luminescence, 18 h; Potency, µM (highest dose often 46.1 µM), hits mostly cytotoxic; actives 0.76% (n = 410,000)
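CellTiter-Glo luminescence gave cytotoxicity after 18 hours at 37 degrees C. The cells were HepG2 CAGA-GFP in 1% FBS DMEM, stimulated with 500 pg/mL TGF-beta after compound addition. %Activity was normalised to no-cell wells (complete cell-killing) and DMSO (no toxicity), and curves were fitted and classified.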
Numbers stand for hits; i = inactive; ? = inconclusive; nt = no result shown; ! = a repeat was not active; [ ] = another dose, or the depositor's remark. Rows were chosen to be rich in hits. Some 3.9% of all compounds tested hit in one or more screens of this group. Calls come from the whole dose curve; as a rule, active = well fitted curve in the direction sought with a large enough effect; inconclusive = small, poorly fitted or top-dose-only effect, or another doubt; inactive = no such curve, though single readings can be large; an effect the other way counts as inactive or inconclusive.

SMILES	ATXN viability	TGFb SMAD3 inh	ATXN2 expr inh	HT1080-NT tox	HT1080 IDH1KD tx	HepG2 tox
CC(C)(C)OC(=O)Nc1ccc(-c2cc(C(=O)NCCCCCCC(=O)NO)no2)cc1	nt	nt	i	nt	nt	nt
C/C(=N\Nc1ccc([N+](=O)[O-])cc1)c1ccc(C#N)cc1	i	i	i	i	i	i
Cc1ccc(C)c(C(=O)NCCN(C)C)c1	i	i	i	i	i	i
CC(O)(c1ccccc1)c1nc(-c2ccc(F)c(Cl)c2)cs1 (stereo not given)	i	?	i	?	?	i
COc1ccc(S(=O)(=O)CC(=O)c2cc3cc(Br)ccc3oc2=O)cc1	i	13µM	nt	i	i	i
Clc1cccc(-c2nc(NCCCN3CCOCC3)c3ccccc3n2)c1	nt	?	nt	21µM	?	i
N=C1C=CC(=C(c2ccc(N)cc2)c2ccc(N)cc2)C=C1	nt	?	?	23µM	7.3µM	i
COc1ccc2oc(=O)c(-c3cn4c(n3)sc3cc(F)ccc34)cc2c1	nt	i	nt	nt	nt	i
COc1ccc(NC(=O)NNC(=O)COc2ccc(Cl)cc2C)cc1OC	i	i	i	i	i	i
Nc1nc(CCl)nc(Nc2cccc3ccccc23)n1	?	11.2µM	nt	0.517µM	?	12.6µM
COc1ccc(C2SCC(=O)N2CCc2ccc(OC)c(OC)c2)cc1 (stereo not given)	i	i	?	?	18.4µM	i
O=C(CCc1ccc(O)cc1)NN=Cc1ccc2c(c1)OCO2	i	i	nt	?	5.8µM	i
COc1ccccc1-c1ccc(C(=O)N(C)CC2COCCO2)c(N2CCN(c3ccccc3F)CC2)n1 (stereo not given)	i	nt	nt	nt	nt	nt
CCn1c(O)c(N=NC(=O)CNC(=O)Cc2ccccc2)c2ccccc21	i	i	i	i	i	i
O=C1/C(=C/c2ccc(O)c([N+](=O)[O-])c2)SC(=S)N1Cc1ccccc1	?	i	i	23µM	i	i
CC(C)Cn1cnc2c(c(-c3ccccc3)c(-c3ccccc3)n2Cc2ccco2)c1=N	?	?	i	?	16.4µM	12.6µM
CCCc1oc2ccc(NS(=O)(=O)c3ccc(OC)cc3)cc2c1C(=O)OCC	nt	10µM	nt	nt	nt	i
CC(/C=C\c1ccccc1)=C/C(=O)O	i	i	i	i	i	i
COc1ccc(S(=O)(=O)N(C(C)=O)c2ccc(OC(C)=O)c3ccccc23)cc1[N+](=O)[O-]	?	?	nt	21µM	?	i
COc1ccc(Nc2nc3cc(-c4sccc4C)sc3c(=O)n2C)cc1OC	i	?	i	?	1.3µM	i
CC1CCN(C(=O)C(C)Sc2nc(-c3ccccc3)cc(C(F)(F)F)n2)CC1 (stereo not given)	i	16µM!	i	?	?	i
OC(c1cccnc1)c1ccc2c(c1)CN(Cc1ccc(-c3ccccc3Cl)o1)CCO2 (stereo not given)	i	nt	nt	nt	nt	nt
CS(=O)(=O)c1ncc(Cl)c(C(=O)Nc2c(C(=O)Nc3ccccc3)oc3ccccc23)n1	i	i	i	nt	nt	i
O=C(CCCOc1ccc(Cl)cc1Cl)N/N=C/c1ccccc1O	?	?	25µM	?	?	i
CCCc1cc(NCc2ccccn2)n2nc(C)c(-c3ccccc3)c2n1	?	?	10µM	i	?	i
SMILES	ATXN viability	TGFb SMAD3 inh	ATXN2 expr inh	HT1080-NT tox	HT1080 IDH1KD tx	HepG2 tox
Cc1ccc(NC(=O)/C=C\C(=O)N(c2ccc(C(C)C)cc2)C(C(=O)NCc2ccco2)c2ccc(Cl)cc2)cc1 (stereo not given)	nt	?	nt	nt	nt	i
COc1cc(NCc2ccc3nc(N)nc(N)c3c2C)cc(OC)c1OC	?	nt	3.5µM!	nt	nt	nt
Cc1ccccc1-c1nc(CS(=O)(=O)CC(=O)NCCc2ccccc2)c(C)o1	i	14µM	i	i	i	i
COc1cc(=O)n2c(c1C(=O)N(C)Cc1nccs1)CCN(Cc1ccc(F)c(F)c1)CC2	i	nt	nt	nt	nt	nt
Cc1cccnc1C(NC(=O)C1CCN(Cc2cn(C)c3ccccc23)CC1)c1ccc(Cl)cc1 (stereo not given)	?	?	?	12µM	?	8.9µM
COc1ccc(CNC(=O)c2ccc3nc(CCc4ccccc4)oc3c2)cc1	i	?	i	nt	nt	i
COCc1c(C(=O)NC2CCCCC2)cnn1-c1nccc(-c2cc(C)sc2C)n1	i	nt	nt	nt	nt	nt
CNC(CC(=O)c1ccc([N+](=O)[O-])cc1)C(Cl)(Cl)Cl (stereo not given)	28µM	3.2µM	25µM	?	?	10µM
CCOC1=C2CN(S(=O)(=O)c3ccc(C)cc3)[C@@H](c3cccc4ccccc34)C[C@H]2[C@H]2C(=O)N(c3ccccc3)C(=O)[C@H]2C1	i	i	i	?	i	i
COc1cc(OC)c(C(=O)O/N=C(\N)c2ccccn2)cc1OC	?	i	nt	i	i	i
COc1ccccc1NS(=O)(=O)c1ccc(C(=O)NCC(c2ccc(F)cc2)N2CCOCC2)cc1 (stereo not given)	i	i	nt	i	i	i
Cc1ccc(-c2nnn(CC(=O)N(c3ccc(F)cc3)C(C(=O)NC3CCCC3)c3ccco3)n2)o1 (stereo not given)	i	i	i	i[9.24 µM]	i	i
O=C(NCc1cccc(C(F)(F)F)c1)C1CC(c2ccccc2F)=NO1 (stereo not given)	i	?	i	?	?	i
COc1cc(=O)n2c(c1C(=O)NCc1ccco1)CCN(Cc1ccc3ccccc3c1)CC2	i	nt	nt	nt	nt	nt
Oc1ccc(Br)cc1C1C=C(c2ccc3c(c2)OCO3)NC(c2cccc(F)c2)N1 (stereo not given)	nt	?	nt	nt	nt	i
CC(=O)NCCNC(=O)C1Cc2c(-c3cccc(NC(C)=O)c3)ccnc2O1 (stereo not given)	i	i	i	?	i	i
Cc1ccc2c(c1)sc1nc(-c3cc4cc(Cl)ccc4oc3=O)cn12	nt	i	nt	nt	nt	i
COc1cc(CNc2ccc(O)cc2)cc(Br)c1OCc1ccccc1	i	22µM	nt	?	i	i
COc1cccc(NC(=O)CSc2nc3n[nH]c(C)c3c(=N)n2-c2cccc(OC)c2)c1	i	?	i	?	i[9.24 µM]	i
CC1=CC(C)(C)N2C(=O)C(=O)c3cc(OC(=O)c4ccco4)cc1c32	?	?	i[11.3 µM]	2.3µM	16µM	i
O=C1C=C(N2CCCCC2)c2ccccc2C1=O	nt	2.8µM	30µM	6.5µM	5.8µM	i
COc1ccccc1Cc1c(-c2ccc(Cl)cc2)nc2c(C)cc(Br)cn12	?	14µM	?	?	?	13µM
CC(C)Oc1ccc(CNC(=O)CN2C(=O)CCn3nc(-c4cn(C)c5ccccc45)cc32)cc1	i	?	i	nt	nt	i
Cn1nc(-c2cccnc2)nc2c(=O)n(C)c(=O)nc1-2	nt	2.2µM	nt	nt	nt	2.8µM
COC(=O)[C@@]1(Cc2ccc(F)cc2)[C@H]2c3cc(C(=O)N(C)C)n(Cc4ccc(C)o4)c3C[C@H]2CN1C(=O)c1ccccc1	nt	nt	?	?	20.6µM	nt
